Test results: the supplement of paper PMC11219838
Values without a mark were called inactive.

Key:
Conditions in all cases: 60 µM; 5 days; temperature: 20 °C
Meloidogyne hapla J2 = assay: proportion of mobile M. hapla J2 relative to DMSO control (fraction of DMSO control); higher = more viable, less nematicidal, active = 0.7 or less
Method in brief: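 About 25 M. hapla J2 were added per 96-well well in distilled water, and compound was pinned to 60 µM final (0.6% v/v DMSO). Sealed plates were shaken at 200 rpm for 5 days at 20 °C, then 2 µL 1 M NaOH was added before microscopic mobility scoring. Mobility was divided by the mean of eight DMSO wells on the same plate, and two biological replicates were averaged.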

[1] = system: Caenorhabditis elegans dauer (daf-2(e1370)); assay: proportion of mobile C. elegans dauer larvae relative to DMSO control (fraction of DMSO control); higher = more viable, less nematicidal, active = 0.63 or less; extreme values may be limits of the assay
Method in brief: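 The proportion of mobile worms, relative to DMSO wells, was scored by dissection microscope and averaged over two biological replicates. Worms were C. elegans dauers, about 20 per well in liquid NGM in 96-well plates, generated from synchronized larvae on MYOB plates with E. coli OP50 at 25 °C for 48 h. They were treated with compound pinned to 60 µM final (0.6% v/v DMSO) and kept in sealed plates shaken at 200 rpm for 5 days at 20 °C.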

Ditylenchus dipsaci = assay: proportion of mobile D. dipsaci (mixed stage) relative to DMSO control (fraction of DMSO control); higher = more viable, less nematicidal, active = 0.86 or less; extreme values may be limits of the assay
Method in brief: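 D. dipsaci were grown on pea plants in Gamborg B-5 agar and extracted through a filter funnel into water, and about 20 worms were added per 96-well well in distilled water. Compound was pinned to 60 µM final (0.6% v/v DMSO), and sealed plates were shaken at 200 rpm for 5 days at 20 °C. After 2 µL 1 M NaOH was added, mobile worms were scored microscopically. Mobility was expressed relative to DMSO controls and averaged over two biological replicates.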

SMILES	proportion of mobile M. hapla J2 (Meloidogyne hapla J2)	proportion of mobile C. elegans dauer larvae [1]	proportion of mobile D. dipsaci (Ditylenchus dipsaci)
Cc1ncc2c(c1-c1noc(-c3ccccc3)n1)CCC2	0.921	0.929	1
Cc1cccc(NC(=O)CSc2nnc(-c3ccncc3)o2)c1C	1.02	1	1
Brc1ccc(-c2noc(COc3ccc4c(c3)OCO4)n2)cc1	1.06	1	1
Clc1ccc(-c2nc(-c3ccncc3)no2)cc1	1.03	1	1
Cc1ccccc1CSc1nnc(-c2ccccc2Cl)o1	0.888	1	1
c1ccc2cc(-c3nc(-c4ccncc4)no3)ccc2c1	0.994	1	1
Cc1cccc(OCc2nc(-c3ccc(Br)cc3)no2)c1	1.04	1	1
Cc1cccc(-c2noc(-c3ccc(F)cc3)n2)c1	0.642 (active)	1	1
COc1ccc(-c2nnc(SCC(=O)Nc3ccccc3F)o2)cc1	1.04	1	1
Cc1ccccc1CSc1nnc(-c2ccccc2)o1	1.02	1	1
CCCOc1ccc(-c2nc(-c3cccnc3)no2)cc1	0.945	1	1
CCOc1ccccc1-c1nc(-c2ccc(F)cc2)no1	1.06	1	1
Cc1ccc(NC(=O)CSc2nnc(-c3ccccc3)o2)cc1F	1.02	1	1
Cc1ccc(-c2nnc(SCc3ccccc3C#N)o2)cc1	0.937	1	1
Clc1ccc(-c2nc(-c3cccnc3)no2)c(Cl)c1	1.04	0.625 (active)	1
Cc1cccc(-c2noc(-c3ccc(C)c(Cl)c3)n2)c1	1.01	1	1
COc1ccc(-c2noc(-c3ccc(Cl)cc3)n2)cc1	0.983	0.778	1
COc1ccc(CC(=O)Nc2ccc(-c3noc(-c4ccc(F)cc4)n3)cc2)cc1	0.978	1	1
O=C(CSc1nnc(-c2ccc(Br)cc2)o1)Nc1cccc2ccccc12	0.923	1	1
CCCc1nnc(SCc2nnc(-c3ccccc3)o2)o1	1.03	1	1
Cc1ccc(-c2nnc(SCC(=O)Nc3ccc(Br)c(C)c3C)o2)cc1	1.03	1	1
CCN(CC)C(=O)CSc1nnc(-c2cccc(Cl)c2)o1	0.922	1	1
CCOc1ccccc1-c1nnc(SCC(=O)Nc2ccccc2)o1	0.907	1	1
O=C(CSc1nnc(-c2ccc(Br)cc2)o1)Nc1ccc2ccccc2c1	0.866	1	1
COc1cccc(-c2noc(-c3ccc(C)cc3Cl)n2)c1	1	1	1

SMILES	proportion of mobile M. hapla J2 (Meloidogyne hapla J2)	proportion of mobile C. elegans dauer larvae [1]	proportion of mobile D. dipsaci (Ditylenchus dipsaci)
CCCCCSc1nnc(-c2ccc(Cl)cc2Cl)o1	0.96	1	1
O=C(CSc1nnc(-c2cccc(Br)c2)o1)NC1CCCCC1	0.778	1	1
Cc1ccc(-c2nc(-c3ccc(F)cc3)no2)cc1	1.04	0 (active)	0.708 (active)
COC(=O)c1ccc(CSc2nnc(-c3ccc(OC)cc3)o2)cc1	1.02	1	1
O=C(NC1CCCCC1)c1ccccc1-c1nc(-c2ccc(F)cc2)no1	0.863	1	1
Cc1ccc(CSc2nnc(-c3ccco3)o2)cc1	0.628 (active)	0.167 (active)	1
Cc1cc(OC(C)c2nc(-c3cccnc3)no2)ccc1Cl (configuration not stated)	0.862	1	1
O=C(CSc1nnc(-c2ccccc2Cl)o1)Nc1ccc(F)cc1	0.896	1	1
Brc1cccc(-c2nc(-c3cccnc3)no2)c1	1.01	1	1
Cc1ccc(-c2nc(-c3ccccc3Cl)no2)cc1	0.998	1	1
COc1nc(C)ccc1-c1noc(-c2ccc(C)cc2)n1	0.926	1	1
Brc1ccc(CSc2nnc(-c3ccco3)o2)cc1	0.995	1	1
COc1ccc(-c2noc(-c3ccccc3Br)n2)cc1	0.765	1	1
Cc1ccc(NC(=O)CSc2nnc(-c3ccco3)o2)cc1Br	1.03	1	1
COc1ccc(-c2noc(COc3ccc(Cl)c(C)c3)n2)cc1	1.02	1	1
Cc1cc(Br)ccc1OCc1nc(-c2cccnc2)no1	1.05	1	1
Cc1cc(OCc2nc(-c3ccncc3)no2)c(C)cc1Br	0.866	1	1
Cc1ccc(-c2nc(-c3ccccc3Br)no2)cc1	0.962	1	1
O=C(CSc1nnc(-c2ccccc2)o1)Nc1cccc(Cl)c1	1	1	1
COc1ccc(-c2nnc(SCC(=O)Nc3ccc(Br)cc3C)o2)cc1	0.929	1	0.667 (active)
Cc1cc(C)c(C)c(OCc2nc(-c3cccnc3)no2)c1	0.58 (active)	1	1
O=C(CSc1nnc(-c2ccccc2)o1)NCc1ccccc1	0.948	1	1
FC(F)(F)c1ccc(-c2noc(-c3ccccc3Cl)n2)cc1	1.04	1	1
Cc1cc(Cl)ccc1OCc1nc(-c2ccncc2)no1	1.02	1	1
Clc1ccc(OCc2nc(-c3ccccn3)no2)c(Br)c1	1.04	1	1

SMILES	proportion of mobile M. hapla J2 (Meloidogyne hapla J2)	proportion of mobile C. elegans dauer larvae [1]	proportion of mobile D. dipsaci (Ditylenchus dipsaci)
O=C(Nc1ccccc1-c1nc(-c2ccncc2)no1)c1ccccc1Cl	0.979	1	1
CCc1ccc(OCc2nc(-c3cccc(OC)c3)no2)cc1	0.74	1	1
Cc1ccc(C)c(-c2nc(-c3ccncc3)no2)c1	1.09	0.385 (active)	1
COc1ccccc1OCc1nc(-c2cccc(C)c2)no1	0.871	1	1
CCOc1ccc(-c2noc(-c3ccncc3)n2)cc1OC	1	1	1
O=C(CSc1nnc(-c2ccncc2)o1)Nc1ccc(Cl)cc1Cl	0.57 (active)	1	1
Clc1ccc(OCc2nc(-c3cccnc3)no2)c(Cl)c1	0.998	1	1
O=C(CSc1nnc(-c2cccc(Cl)c2)o1)Nc1nccs1	0.894	1	1
O=C(Nc1cccc(-c2noc(COc3ccccc3)n2)c1)c1cccs1	0.847	1	1
Cc1ccc(OCc2nc(-c3ccccc3)no2)c(Br)c1	1.01	1	1
COc1cccc(NC(=O)CSc2nnc(-c3ccc(C)cc3)o2)c1	1.04	1	1
COc1cccc(-c2nnc(SCc3ccccc3)o2)c1	0.985	1	1
O=C(CSc1nnc(-c2ccco2)o1)Nc1ccc(Br)cn1	0.756	1	1
COc1ccc(CCC(=O)Nc2ccc(-c3noc(COc4ccccc4C)n3)cc2)cc1	0.898	1	1
Cc1ccc(-c2nc(-c3ccc(Br)cc3)no2)cc1	0.916	1	1
Cc1ccc(-c2noc(-c3ccc(C)cc3)n2)cc1	1.01	0.881	1
COc1ccc(-c2noc(COc3ccc(C(C)(C)C)cc3Br)n2)cc1	0.82	1	1
Clc1ccccc1OCc1nc(-c2ccc(Br)cc2)no1	1.02	1	1
CCCCCOC(=O)CSc1nnc(-c2ccc(Cl)cc2Cl)o1	0.737	1	1
COc1nc(C)ccc1-c1noc(-c2ccccc2Br)n1	0.917	1	1
c1ccc(-c2noc(C3COc4ccccc4O3)n2)cc1 (configuration not stated)	0.953	0.539 (active)	1
Cc1cc(OCc2nc(-c3ccccn3)no2)ccc1Br	0.937	1	1
COc1cccc(-c2noc(-c3cc(C)ccc3C)n2)c1	0.995	1	1
Cc1ccc(SC(C)c2nc(-c3cccnc3)no2)cc1 (configuration not stated)	0.874	1	1
